Here are results for ten compounds from ChEMBL document CHEMBL3988442, “University of Dundee, Small-Polar-MMV Screening Library” (2021).

SMILES strings stand for the structures. For some assays here: Potency and affinity values are given separately.

What all share (parameters): scale not given: direction of the effect not stated beside the values
For test [1], the target named is Protein translocase subunit SecA (Escherichia coli (strain K12)) (UniProt P10408). In words: Assay to Identify E. coli SecA ATPase Inhibitors. It is filed as functional. The following applies: 30 µM.
Chain of Protein translocase subunit SecA (Escherichia coli (strain K12)) (P10408 whole entry): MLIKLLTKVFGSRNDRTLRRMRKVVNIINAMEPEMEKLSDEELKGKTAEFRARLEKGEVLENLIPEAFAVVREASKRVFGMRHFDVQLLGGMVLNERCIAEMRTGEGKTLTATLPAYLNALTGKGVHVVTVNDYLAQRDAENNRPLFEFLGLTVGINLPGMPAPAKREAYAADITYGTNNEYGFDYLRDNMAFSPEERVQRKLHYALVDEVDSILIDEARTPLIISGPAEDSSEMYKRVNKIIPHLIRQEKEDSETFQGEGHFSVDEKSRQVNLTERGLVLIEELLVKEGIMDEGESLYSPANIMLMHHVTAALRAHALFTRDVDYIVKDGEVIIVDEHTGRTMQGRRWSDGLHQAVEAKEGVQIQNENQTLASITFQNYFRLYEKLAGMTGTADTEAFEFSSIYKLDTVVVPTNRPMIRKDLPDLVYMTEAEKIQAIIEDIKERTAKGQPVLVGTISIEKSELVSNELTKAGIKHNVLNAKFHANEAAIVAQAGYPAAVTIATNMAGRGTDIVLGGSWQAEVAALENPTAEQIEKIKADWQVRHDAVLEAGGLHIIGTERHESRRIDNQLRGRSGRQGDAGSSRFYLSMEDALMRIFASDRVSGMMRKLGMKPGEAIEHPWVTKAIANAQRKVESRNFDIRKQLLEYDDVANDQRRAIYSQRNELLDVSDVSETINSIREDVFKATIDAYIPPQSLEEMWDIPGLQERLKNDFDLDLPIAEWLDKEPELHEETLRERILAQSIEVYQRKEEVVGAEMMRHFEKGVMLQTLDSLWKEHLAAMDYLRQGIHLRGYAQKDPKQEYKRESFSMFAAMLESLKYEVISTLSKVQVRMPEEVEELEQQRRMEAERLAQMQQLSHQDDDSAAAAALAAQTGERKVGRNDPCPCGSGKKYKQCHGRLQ
The target of test [2] is T1, Ubiquitin-activating enzyme e1, putative (Leishmania donovani (strain BPK282A1)) (UniProt E9BSI1).
T1 sequence (whole entry): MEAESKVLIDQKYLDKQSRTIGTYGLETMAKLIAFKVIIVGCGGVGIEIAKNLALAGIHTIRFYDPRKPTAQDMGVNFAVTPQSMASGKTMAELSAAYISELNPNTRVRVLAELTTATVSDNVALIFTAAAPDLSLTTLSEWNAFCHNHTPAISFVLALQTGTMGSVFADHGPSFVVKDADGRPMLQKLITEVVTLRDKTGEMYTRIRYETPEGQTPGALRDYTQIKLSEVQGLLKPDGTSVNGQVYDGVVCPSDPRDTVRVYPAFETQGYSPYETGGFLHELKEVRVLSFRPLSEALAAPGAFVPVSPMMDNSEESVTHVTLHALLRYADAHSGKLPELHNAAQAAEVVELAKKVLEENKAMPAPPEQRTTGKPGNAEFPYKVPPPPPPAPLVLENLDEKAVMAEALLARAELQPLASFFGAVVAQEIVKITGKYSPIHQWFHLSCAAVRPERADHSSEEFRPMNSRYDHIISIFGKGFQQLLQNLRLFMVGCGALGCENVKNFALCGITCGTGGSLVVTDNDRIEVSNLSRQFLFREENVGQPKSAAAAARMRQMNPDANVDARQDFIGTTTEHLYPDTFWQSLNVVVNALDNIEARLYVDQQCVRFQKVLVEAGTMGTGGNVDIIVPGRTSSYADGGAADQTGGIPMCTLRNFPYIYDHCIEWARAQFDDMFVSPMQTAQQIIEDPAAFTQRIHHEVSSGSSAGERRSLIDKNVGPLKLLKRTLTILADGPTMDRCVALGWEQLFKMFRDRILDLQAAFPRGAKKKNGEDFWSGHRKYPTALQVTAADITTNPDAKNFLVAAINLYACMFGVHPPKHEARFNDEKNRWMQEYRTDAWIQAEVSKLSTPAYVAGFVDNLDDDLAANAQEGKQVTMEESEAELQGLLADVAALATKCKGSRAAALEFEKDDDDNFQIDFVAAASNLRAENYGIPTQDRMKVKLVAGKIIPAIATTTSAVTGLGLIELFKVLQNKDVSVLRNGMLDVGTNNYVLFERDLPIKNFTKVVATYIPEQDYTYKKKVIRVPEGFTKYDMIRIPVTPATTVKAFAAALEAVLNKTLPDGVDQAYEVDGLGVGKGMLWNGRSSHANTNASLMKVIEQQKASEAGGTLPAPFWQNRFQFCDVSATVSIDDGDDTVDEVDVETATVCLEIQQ
Description: Leishmania donovani Ubiquitin Activating Enzyme (LdE1). In kind it is functional. The following applies: 30 µM.

Test [3] has as its target AMP-activated protein kinase, AMPK (Homo sapiens) (UniProt P54646+O43741+P54619+Q9UGJ0+Q9Y478+Q13131+Q9UGI9). In words: AMP-dependent Kinase enzyme assay. An in vitro enzyme assay that detects ADP turnover that is directly proportional to AMPK activity. This uses naive AMPK that is activated during the assay with MK-8722. In kind it is functional. To be noted: 30 µM.
Test [4] has as its target Sialic acid-binding Ig-like lectin 9 (Homo sapiens) (UniProt Q9Y336). Description: Hs-Siglec9 ALPHAscreen SOP 20170721. The following applies: 10 µM.
A further test concerns Trypanosoma cruzi. Description: Trypanosoma cruzi phosphomannomutase and mannose-1-phosphate guanylyltransferase assay. It is filed as functional. The following applies: 10 µM.
The target of test [5] is T2, Arginase-2, mitochondrial (Homo sapiens) (UniProt P78540).
T2 sequence (whole entry): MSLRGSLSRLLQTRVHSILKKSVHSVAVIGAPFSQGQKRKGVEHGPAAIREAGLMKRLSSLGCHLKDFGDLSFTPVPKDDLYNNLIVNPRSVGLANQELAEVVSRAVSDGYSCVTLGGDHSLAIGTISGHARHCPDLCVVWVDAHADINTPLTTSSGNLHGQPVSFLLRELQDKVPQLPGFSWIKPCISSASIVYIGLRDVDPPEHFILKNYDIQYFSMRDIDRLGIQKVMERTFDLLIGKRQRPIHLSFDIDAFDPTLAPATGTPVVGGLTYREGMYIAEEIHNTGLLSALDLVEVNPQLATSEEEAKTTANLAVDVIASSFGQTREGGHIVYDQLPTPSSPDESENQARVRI
Description: in vitro enzyme assay to detect the production of urea directly proportional to the activity of Arginase II. Note: in the data most compounds retested in dose-response had high values. It is filed as functional. To be noted: 33.3 µM.

The target of test [6] is T3, Proteasome subunit beta (Trypanosoma cruzi) (UniProt O96673).
T3 sequence (whole entry): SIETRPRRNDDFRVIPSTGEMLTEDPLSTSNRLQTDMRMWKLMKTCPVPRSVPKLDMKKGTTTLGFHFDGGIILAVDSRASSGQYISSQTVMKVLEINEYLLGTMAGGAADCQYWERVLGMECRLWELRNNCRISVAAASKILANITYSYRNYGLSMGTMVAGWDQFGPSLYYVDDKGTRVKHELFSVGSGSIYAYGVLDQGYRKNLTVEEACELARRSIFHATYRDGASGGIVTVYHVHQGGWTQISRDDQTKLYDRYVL
In words: Trypanosoma cruzi proteasome chymotrypsin-like activity (TcProtChymo) assay. Note: in the data most compounds retested in dose-response had high values. In kind it is functional. The following applies: 9.37 µM.

The species named for a further test is Homo sapiens. In words: To identify inhibition of the IFN signalling (Jak-Stat) pathway via expression of an eGFP reporter gene under the control of an IFN-stimulated response element (ISRE) containing MxA promoter. It is filed as functional. To be noted: 30 µM.
Test [7] has as its target T4, Tyrosyl-tRNA synthetase, putative (Trypanosoma cruzi (strain CL Brener)) (UniProt Q4DSP6).
T4 sequence (whole entry): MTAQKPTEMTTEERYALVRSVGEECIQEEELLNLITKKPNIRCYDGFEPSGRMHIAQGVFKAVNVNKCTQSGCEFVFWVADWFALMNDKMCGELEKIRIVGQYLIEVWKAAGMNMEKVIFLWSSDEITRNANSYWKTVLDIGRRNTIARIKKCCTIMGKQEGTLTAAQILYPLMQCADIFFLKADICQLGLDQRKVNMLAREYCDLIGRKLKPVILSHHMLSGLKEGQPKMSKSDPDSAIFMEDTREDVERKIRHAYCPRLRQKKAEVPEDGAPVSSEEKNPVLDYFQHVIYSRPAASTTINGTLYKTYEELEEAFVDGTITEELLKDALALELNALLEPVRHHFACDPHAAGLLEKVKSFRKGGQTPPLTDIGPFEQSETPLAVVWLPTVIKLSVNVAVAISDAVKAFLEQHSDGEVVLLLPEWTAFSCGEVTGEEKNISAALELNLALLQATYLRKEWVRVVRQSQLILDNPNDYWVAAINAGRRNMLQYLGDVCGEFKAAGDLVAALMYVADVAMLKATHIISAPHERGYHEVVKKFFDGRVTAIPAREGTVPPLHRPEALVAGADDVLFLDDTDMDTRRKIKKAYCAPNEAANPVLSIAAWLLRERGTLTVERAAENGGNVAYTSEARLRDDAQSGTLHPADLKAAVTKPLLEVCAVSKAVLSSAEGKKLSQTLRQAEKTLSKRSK
Description: Trypanosoma cruzi tyrosyl tRNA synthetase (TcYRS) _High Tyrosine SOP. Note: in the data most compounds retested in dose-response had high values. It is filed as functional. The following applies: 30 µM.

Test [8] has as its target T4, Tyrosyl-tRNA synthetase, putative (Trypanosoma cruzi (strain CL Brener)). In words: Trypanosoma cruzi tyrosyl tRNA synthetase (TcYRS) SOP. It is filed as functional. To be noted: 30 µM.
The target of test [9] is Chromo domain-containing protein 1 (Saccharomyces cerevisiae (strain ATCC 204508 / S288c) (Baker's yeast)) (UniProt P32657). Description: ScCHD-1 Enzyme Inhibition Assay. Note: in the data most compounds retested in dose-response had high values. In kind it is functional. The following applies: 30 µM.
Chain of Chromo domain-containing protein 1 (Saccharomyces cerevisiae (strain ATCC 204508 / S288c) (Baker's yeast)) (P32657 whole entry, the tested form may be a part): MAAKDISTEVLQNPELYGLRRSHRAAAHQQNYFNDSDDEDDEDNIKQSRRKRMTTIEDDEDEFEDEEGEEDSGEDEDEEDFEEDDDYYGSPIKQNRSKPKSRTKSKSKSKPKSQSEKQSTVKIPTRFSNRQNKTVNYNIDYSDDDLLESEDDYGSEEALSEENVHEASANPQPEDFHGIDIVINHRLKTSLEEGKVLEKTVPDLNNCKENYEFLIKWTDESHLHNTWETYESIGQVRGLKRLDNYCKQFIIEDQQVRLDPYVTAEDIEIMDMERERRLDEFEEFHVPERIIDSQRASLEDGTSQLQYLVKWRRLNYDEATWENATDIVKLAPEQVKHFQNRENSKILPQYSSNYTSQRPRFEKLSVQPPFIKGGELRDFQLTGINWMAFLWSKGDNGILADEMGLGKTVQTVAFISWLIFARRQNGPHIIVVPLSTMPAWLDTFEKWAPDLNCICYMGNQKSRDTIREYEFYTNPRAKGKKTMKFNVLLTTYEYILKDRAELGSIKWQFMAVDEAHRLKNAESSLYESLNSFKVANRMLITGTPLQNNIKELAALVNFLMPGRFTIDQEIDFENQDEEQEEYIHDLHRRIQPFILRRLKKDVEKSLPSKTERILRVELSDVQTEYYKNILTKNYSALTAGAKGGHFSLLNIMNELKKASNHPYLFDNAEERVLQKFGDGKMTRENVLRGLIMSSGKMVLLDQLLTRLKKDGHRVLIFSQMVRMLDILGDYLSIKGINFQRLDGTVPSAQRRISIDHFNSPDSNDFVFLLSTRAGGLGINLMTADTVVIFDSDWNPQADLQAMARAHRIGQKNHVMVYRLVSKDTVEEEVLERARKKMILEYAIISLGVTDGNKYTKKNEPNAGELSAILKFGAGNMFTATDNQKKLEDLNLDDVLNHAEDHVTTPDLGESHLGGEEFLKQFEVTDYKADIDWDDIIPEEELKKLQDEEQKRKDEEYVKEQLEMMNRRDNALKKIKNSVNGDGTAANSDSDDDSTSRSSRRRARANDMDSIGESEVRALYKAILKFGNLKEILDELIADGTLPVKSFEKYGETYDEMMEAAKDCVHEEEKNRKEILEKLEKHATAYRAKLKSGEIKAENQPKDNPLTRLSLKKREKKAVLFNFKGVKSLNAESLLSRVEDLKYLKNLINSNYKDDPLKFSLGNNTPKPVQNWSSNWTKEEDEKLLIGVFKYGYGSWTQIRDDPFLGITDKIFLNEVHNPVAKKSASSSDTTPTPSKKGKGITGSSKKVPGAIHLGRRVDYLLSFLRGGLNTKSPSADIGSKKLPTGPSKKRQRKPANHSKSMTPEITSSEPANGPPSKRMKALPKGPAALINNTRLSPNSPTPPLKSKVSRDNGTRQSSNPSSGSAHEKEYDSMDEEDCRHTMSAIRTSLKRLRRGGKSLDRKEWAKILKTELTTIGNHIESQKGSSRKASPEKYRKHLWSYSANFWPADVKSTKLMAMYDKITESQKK

Chain of Sialic acid-binding Ig-like lectin 9 (Homo sapiens) (Q9Y336 whole entry): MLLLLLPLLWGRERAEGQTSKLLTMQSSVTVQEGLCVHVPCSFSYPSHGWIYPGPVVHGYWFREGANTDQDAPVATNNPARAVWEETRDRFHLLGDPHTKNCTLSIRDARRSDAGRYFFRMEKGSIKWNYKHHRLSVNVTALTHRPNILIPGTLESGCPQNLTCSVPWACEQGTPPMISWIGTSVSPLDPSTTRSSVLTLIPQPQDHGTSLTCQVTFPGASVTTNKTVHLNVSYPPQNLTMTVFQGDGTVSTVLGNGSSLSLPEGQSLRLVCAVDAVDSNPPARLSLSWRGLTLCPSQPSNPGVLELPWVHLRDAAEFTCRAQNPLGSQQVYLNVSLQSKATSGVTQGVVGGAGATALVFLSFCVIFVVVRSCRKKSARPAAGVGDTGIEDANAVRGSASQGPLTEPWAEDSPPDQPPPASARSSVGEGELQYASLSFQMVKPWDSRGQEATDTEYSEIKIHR

On to `CC(=O)Nc1nc(C(=O)N2CCCC2c2ccccc2C)cs1` (stereo not given), for which the Percent Effect was -3.82% in test [1]; 10.4% in test [2]; 8.63% in test [3]; 1.33% in test [4]; -8.24% in the test with Trypanosoma cruzi; 4.27% in [5]. Besides, the Percent Effect is 3.21% in test [6]; 31.4% in the test listed under Homo sapiens; 5.83% in test [7]; 9.76% in test [8]; -5.39% in test [9].

Regarding `CC(C)OCCCNC(=O)CS(=O)(=O)Cc1ccc(Cl)c(Cl)c1`, the Percent Effect was -6.75% in [1]; 5.2% in test [2]; 9.19% in test [3]; -7.16% in test [4]; -5.8% with Trypanosoma cruzi; -1.78% in [5]. In addition, the Percent Effect is 9.63% in test [6]; 33.8% in the test listed under Homo sapiens; 3.88% in [7]; 12.2% in [8]; -5.85% in test [9].

In the case of `O=C(c1cccc(OC2CCCC2)c1)N1CCCC(n2cncn2)C1` (stereo not given), the Percent Effect is -4.01% in test [1]; 5.41% in test [2]; 12.1% in test [3]; 4.98% in test [4]; 5.57% in the test with Trypanosoma cruzi; -5.61% in [5]. Besides, the Percent Effect was -3.06% in test [6]; 21.5% in the test filed under Homo sapiens; 7.39% in [7]; 13.6% in test [8]; -11.7% in [9].

For `Cc1cccc2cc(CNCCCN3CCOCC3)c(=O)[nH]c12`, the Percent Effect is -7.31% in test [1]; 17.6% in [2]; -2.19% in test [3]; 3.5% in test [4]; 6.13% in the test on Trypanosoma cruzi; -2.09% in test [5]. Also, the Percent Effect is 11.2% in test [6]; 2.24% in the test filed under Homo sapiens; 3.23% in test [7]; 14.3% in test [8]; -27.6% in [9].

As for `O=C(CCc1ccccc1)Nc1ncccc1OC(F)F`, the Percent Effect is -2.62% in test [1]; 6.94% in [2]; -0.321% in [3]; -1.86% in test [4]; -3.4% in the test on Trypanosoma cruzi; -0.883% in test [5]. In addition, the Percent Effect in test [6] is 13.5%; in the test filed under Homo sapiens, -3.51%; in [7] it was 1.05%; in [8] it was 0%; in test [9], -2.3%.

As for `COc1ccc(OCc2sc(C3(O)CCCNCC3)nc2C)cc1` (stereo not given), the Percent Effect in [1] is -4.47%; in [2], 9.46%; in test [3], 3.29%; in [4], 4.34%; in the test on Trypanosoma cruzi it was -1.58%; in test [5], 3.48%. In addition, the Percent Effect in [6] is 4.52%; in the test filed under Homo sapiens, 2.06%; in test [7] it was 3.23%; in test [8], 6.49%; in test [9], -17.3%.

As for `CCN1Cc2c(C(=O)NCC3CC3)ncn2-c2ccccc2S1(=O)=O`, the Percent Effect in test [1] is 3.87%; in [2] it was -5.48%; in test [3], -3.01%; in test [4], 4.85%; with Trypanosoma cruzi, 3.37%; in [5], -0.399%. Moreover, the Percent Effect in test [6] is 16%; in the test listed under Homo sapiens it was -1.54%; in test [7] it was 0%; in test [8] it was 18.5%; in test [9], -2.17%.

Turning to `O=C(NCCOc1cccc(Cl)c1)C1CC(=O)N(CC2CC2)C1` (stereo not given), the Percent Effect was -3.05% in test [1]; 26.3% in [2]; 6.34% in test [3]; -5.8% in test [4]; 6.82% in the test on Trypanosoma cruzi; 4.32% in test [5]. Also, the Percent Effect was 13.3% in test [6]; -1.81% in the test listed under Homo sapiens; 4.43% in test [7]; 25.9% in test [8]; -10.9% in test [9].

For `Cc1nc(C)n(CC2CCCN(CC(=O)Nc3nncs3)C2)n1` (stereo not given), the Percent Effect was -2.17% in [1]; -2.63% in [2]; 3.08% in [3]; 5.75% in [4]; -2.26% in the test with Trypanosoma cruzi; -1.15% in test [5]. Further, the Percent Effect in [6] was 4.84%; in the test filed under Homo sapiens, -3.5%; in [7] it was 1.47%; in test [8], 0%; in test [9], -0.768%.

`Cn1nc(CNC(=O)c2nc3ccccc3s2)c2c1CCOC2`: the Percent Effect is -1.59% in test [1]; 0% in test [2]; 8.14% in test [3]; 0.56% in test [4]; 5.03% with Trypanosoma cruzi; -0.645% in test [5]. The Percent Effect was 4.18% in [6]; 24.8% in the test listed under Homo sapiens; 1.06% in test [7]; 6.41% in [8]; -5.4% in [9].
